# Source: PubChem BioAssay (Tox21)
# Unmarked numbers belong to inactive results. The source made the active and inactive calls. The call rests on the fitted dose curve; in most records, active means well fitted activation curve with a large enough effect in the repeat runs; inconclusive means weak or mixed curves; inactive means flat fitted curve, though single readings scatter.
# Test: Caspase-3/7 induction in CHO-K1 cells by small molecules, qHTS assay (AID 1346980); further: nearly all actives have a fitted effect of over 15% in size
# Details: CHO-K1 caspase-3/7 induction, Caspase-Glo luminescence, 17 h; series mostly up to 92.4 µM
# From the text: National Center for Advancing Translational Sciences [NCATS]
# NIH Chemical Genomics Center [NCGC]
# U.S. Environmental Protection Agency [EPA]
# National Institutes of Environmental Health Sciences [NIEHS]
# National Toxicology Program [NTP]
# Apoptosis is a process of programmed cell death and plays a central role in the development of multicellular organisms. It is a highly regulated process and induces cell death by activating caspases, which are the members of cysteine aspartic acid-specific protease (caspase) family. Caspases involved in apoptosis are classified by their mechanism of action as initiator caspases (caspase-2, -8, -9 and -10) and executioner caspases (caspase-3, -6, and -7). Inhibition of apoptosis results in number of cancers, autoimmune diseases, inflammatory diseases and viral infection. To identify small molecule compounds that induce apoptosis, a homogeneous, luminescent Caspase-Glo 3/7 assay was used. Wild type CHO-K1 cells were used to screen Tox21 libraries for identifying caspase-3/7 activity inducers.
# CHO-K1 cells were dispensed at 1,500 per well in 5uL of culture medium into white solid bottom 1536-well plates (Corning Life Sciences, Corning, NY) using a Multidrop Combi (Thermo Scientific, Waltham, MA) dispenser. The assay plates were incubated at 37 C and 5% CO2 for 5hr, and then 23nL of compounds dissolved in DMSO and positive control were transferred using a Pintool station (Wako, San Diego, CA). The assay plates were incubated at 37C and 5% CO2 for 17hr. For caspase-3/7 activity read, 4uL of Caspase-Glo 3/7 reagent (Promega Corporation, Madison, WI) was added to each well of the assay plates using Flying Reagent Dispenser (FRD, Aurora Discovery, San Diego, CA) and incubated the assay plates at room temperature for 30min. The luminescence signal was quantified using a ViewLux plate reader (Perkin Elmer, Shelton, CT).
# On the % scale 0 is the no-effect control and ±100 the full control effect.
SMILES,outcome,caspase-3/7 activation
Nc1nc2c(ncn2COC(CO)CO)c(=O)[nH]1,inactive,
C/C=C(\C)C#N,inactive,
CS(=O)(=O)O,inactive,
N=C(N)c1ccc(OCCCOc2ccc(C(=N)N)cc2)cc1,inactive,
NC(CSCC(=O)O)C(=O)O (stereo not given),inactive,
CCN(CC)CCOCCOC(=O)C1(c2ccccc2)CCCC1,inactive,
N#Cc1ccc(C2CCCc3cncn32)cc1 (stereo not given),inactive,
Cc1cccc(C)c1NC(=O)C(C)N (stereo not given),inactive,
COC(=O)C1=C(C)NC(C)=C(C(=O)OC)C1c1ccccc1[N+](=O)[O-],inactive,
COc1nc(N)nc2c1ncn2[C@@H]1O[C@H](CO)[C@@H](O)[C@@H]1O,inactive,
CC(=O)Nc1c(I)cc(I)c(C(=O)O)c1I,inactive,
COc1ccc2c(c1)c(CC(=O)OCC(=O)O)c(C)n2C(=O)c1ccc(Cl)cc1,inactive,
COC(=O)c1ccc(C)cc1C1=NC(C)(C(C)C)C(=O)N1 (stereo not given),inactive,
FC1(F)C(F)(F)C(F)(F)C2(F)C(F)(F)C(F)(F)C(F)(F)C(F)(F)C2(F)C1(F)F (stereo not given),inactive,
CN1C(=O)N(C)C(O)C1O (stereo not given),inactive,
COc1c(N2C[C@@H]3CCCN[C@@H]3C2)c(F)cc2c(=O)c(C(=O)O)cn(C3CC3)c12,inactive,
O=C(CCCN1CCC(O)(c2cccc(C(F)(F)F)c2)CC1)c1ccc(F)cc1,inactive,
CCC(=O)OC(C)c1ccccc1 (stereo not given),inactive,
O=C(O)CN(CCOCCOCCN(CC(=O)O)CC(=O)O)CC(=O)O,,0.707% [at 0.349 µM]
CC(=O)Nc1ccc(S(N)(=O)=O)cc1,inactive,

SMILES,outcome,caspase-3/7 activation
CC(C)c1cc2c(cc1S(=O)(=O)O)[C@@]1(C)CCC[C@@](C)(C(=O)O)[C@@H]1CC2,inactive,
CC(C)(C)c1ccc(O)c(O)c1,inactive,
C[N+](C)(C)CCCCCC[N+](C)(C)C,inactive,
COC(=O)CC(C)=O,inactive,
OC1CCCCC1c1ccccc1 (stereo not given),inactive,
CCCN1CCCC[C@H]1C(=O)Nc1c(C)cccc1C,inactive,
Cc1cccn2c(=O)c(-c3nnn[nH]3)cnc12,,-1.17% [at 19 µM]
CCO[Si](CCC1CCC2OC2C1)(OCC)OCC (stereo not given),inactive,
CCOC(=O)C(=O)OCC,inactive,
OC[C@]1(O)OC[C@@H](O)[C@H](O)[C@@H]1O,inactive,
CCC(C)S (stereo not given),,1.28% [at 3.27 µM]
CCOc1ccc(C(=O)OCCN(CC)CC)cc1,inactive,
CC(=O)c1ccccc1O,inactive,
N=c1nc(N2CCCCC2)cc(N)n1O,inactive,
C[C@H]1C[C@@H](O)CC(C)(C)C1,inactive,
COCCCOCCCOC,inactive,
CC(=O)N(CC(O)CO)c1c(I)c(C(=O)NCCO)c(I)c(C(=O)NCC(O)CO)c1I (stereo not given),inactive,
CCO/C([O-])=N/c1c[n+](N2CCOCC2)no1,inactive,
NS(=O)(=O)c1ccccc1Cl,inactive,
CCCCCCCCCCCC,inactive,
